# An excerpt weighted towards active compounds, which were near 2.4% of everything screened.
# NOD2-RIPK2 inh: inhibitors of human NOD2-RIPK2 interaction; O43353; CHO BLA complementation NOD2-RIPK2, CCF4 ratio; inhibition, % at 4.98 µM; hit rate 0.38% among 360,000; AID 624267; in the data active = inhibition above about 21%
# HSF1 inhib: HSF1 inhibition; activity change, negative = inhibition, % at 7.5 µM (by protocol); AID 2098; hit rate 0.77% among 300,000; NIH3T3-HGL HSE-luciferase, MG132-induced, luminescence 8 h; stronger effect = lower value;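 active = more than half of replicate wells show activity change below -50%, luminescence cut by over half; inconclusive = some wells, but at most half, below -50%; inactive = no replicate well below -50%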;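 also: luciferase reports HSF-1 transcriptional activity via heat shock element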
# TLR9-MyD88 block: inhibitors of human TLR9-MyD88 binding | Q9NR96+Q99836 | CHO BLA complementation TLR9-MyD88, CCF4 FRET ratio | inhibition, % at 4.98 µM | hit rate 0.21% among 340,000 | AID 504734;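 active = inhibition above the mean over all tested compounds plus 3 SD, cut at about 21% in these data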
# Target sequence (Q99836 whole entry, looked up): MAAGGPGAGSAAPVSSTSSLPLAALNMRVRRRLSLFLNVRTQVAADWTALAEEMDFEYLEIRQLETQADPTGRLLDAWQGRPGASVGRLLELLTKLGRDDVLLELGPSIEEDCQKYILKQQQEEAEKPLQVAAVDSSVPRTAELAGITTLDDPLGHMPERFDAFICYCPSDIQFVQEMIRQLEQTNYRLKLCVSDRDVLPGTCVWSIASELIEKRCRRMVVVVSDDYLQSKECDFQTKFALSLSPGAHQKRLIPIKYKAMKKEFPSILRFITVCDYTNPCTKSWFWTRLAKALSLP
# Target sequence (Q9NR96 whole entry, looked up): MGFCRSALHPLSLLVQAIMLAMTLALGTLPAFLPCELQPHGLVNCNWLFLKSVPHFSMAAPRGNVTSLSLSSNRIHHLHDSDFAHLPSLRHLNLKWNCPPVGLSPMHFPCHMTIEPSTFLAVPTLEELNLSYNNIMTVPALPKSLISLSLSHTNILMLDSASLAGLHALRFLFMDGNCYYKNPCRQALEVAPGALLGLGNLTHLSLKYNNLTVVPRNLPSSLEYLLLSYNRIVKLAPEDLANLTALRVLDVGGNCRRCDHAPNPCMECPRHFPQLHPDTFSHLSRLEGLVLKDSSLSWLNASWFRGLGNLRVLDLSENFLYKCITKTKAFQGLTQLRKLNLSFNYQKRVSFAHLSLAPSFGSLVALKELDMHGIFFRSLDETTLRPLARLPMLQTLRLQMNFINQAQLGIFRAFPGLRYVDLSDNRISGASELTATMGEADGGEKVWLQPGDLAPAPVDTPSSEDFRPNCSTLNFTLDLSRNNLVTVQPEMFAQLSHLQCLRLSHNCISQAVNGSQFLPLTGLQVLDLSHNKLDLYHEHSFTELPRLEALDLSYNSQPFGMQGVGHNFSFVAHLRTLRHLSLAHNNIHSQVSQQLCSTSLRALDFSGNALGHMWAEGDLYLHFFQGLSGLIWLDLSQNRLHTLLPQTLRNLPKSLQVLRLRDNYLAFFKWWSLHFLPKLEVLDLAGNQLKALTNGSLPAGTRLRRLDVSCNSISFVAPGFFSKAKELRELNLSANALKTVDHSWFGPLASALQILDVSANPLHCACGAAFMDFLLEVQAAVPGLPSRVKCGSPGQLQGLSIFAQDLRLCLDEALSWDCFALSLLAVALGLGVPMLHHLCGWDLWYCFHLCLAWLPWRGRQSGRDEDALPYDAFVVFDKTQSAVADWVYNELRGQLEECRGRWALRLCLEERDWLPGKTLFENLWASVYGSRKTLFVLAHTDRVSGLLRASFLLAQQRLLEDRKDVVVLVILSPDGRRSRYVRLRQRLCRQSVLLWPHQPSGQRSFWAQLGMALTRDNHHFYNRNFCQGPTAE
# TLR4 MyD88 comp: blocks binding of human TLR4 to MyD88. AID 861. hit rate 0.18% among 200,000. inhibition, % at 8.4 µM. HeLa CL3-4 TLR4/MyD88 BLA complementation, FRET ratio. O00206+Q99836; in the data active = inhibition above about 25%
# HSF-1 act: increases HSF-1 driven luciferase reporter signal. AID 504408. activation, % at 9 µM. NIH3T3-HGL HSF-1 luciferase reporter, MG132, 8 h; 100% = twice DMSO control signal. hit rate 1.7% among 300,000;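 active = mean replicate activation of at least 50% with a set share of replicates each reaching 50%; inconclusive = only one of those two conditions met; inactive = mean below 50% and too few replicates reaching it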
# Hits are given with their value; n = inactive; u = inconclusive; x = no result given.
SMILES,NOD2-RIPK2 inh,HSF1 inhib,TLR9-MyD88 block,TLR4 MyD88 comp,HSF-1 act
N#C/C(=C/c1ccc(N2CCCCCC2)o1)c1cccc(F)c1,n,n,n,n,81
COc1ccc(/C=N/N2C(C)CCCC2C)cc1OC (stereo not drawn),n,n,n,x,n
Cc1ccccc1Nc1nnc(SCc2cc([N+](=O)[O-])cc3c2OCOC3)s1,n,n,n,n,56
CC1(C)CC2CC(C)(CN2C(=O)CCCN2C(=O)c3ccccc3C2=O)C1 (stereo not drawn),n,-57,n,n,n
CCOC(=O)c1c(C)[nH]c(C(=O)COC(=O)C2(C)CC2(Cl)Cl)c1C (stereo not drawn),n,n,n,n,56
O=C(Nc1cc(S(=O)(=O)N2CCOCC2)ccc1Cl)c1ccc(=O)[nH]c1,n,x,n,x,x
COc1ccc2c(COC(=O)c3ccc(C)c(S(=O)(=O)N4CCOCC4)c3)cc(=O)oc2c1,n,x,n,x,x
COc1ccc(C(=O)OCC(=O)N2c3ccccc3CC2C)cc1S(=O)(=O)N1CCOCC1 (stereo not drawn),n,x,n,x,x
COC(=O)c1cn(NC(=O)C2CCC(C)CC2)c(=O)c2ccccc12 (stereo not drawn),n,n,n,n,81
CC1(C)CC(=O)C(C(C2=C(O)CC(C)(C)CC2=O)c2cccc(O)c2)C(=O)C1 (stereo not drawn),n,x,n,n,x
COc1ccc(S(=O)(=O)N(C)c2ccc(C(=O)NCc3ccccn3)cc2)cc1,n,n,n,x,68
COc1ccc(CCn2c(C)ccc2C)cc1OC,x,n,x,n,n
O=C(NCCc1ccccc1)c1cccc(Br)c1,n,n,n,x,64.8
COc1ccc2[nH]c(=O)c(CN(C3CCCCC3)C(c3nnnn3Cc3ccco3)C(C)C)cc2c1 (stereo not drawn),n,n,n,n,119
Clc1ccc(-c2ccc(SCc3ccccn3)nn2)cc1,n,n,n,n,81
CC(=O)N/C(=C\c1ccccc1)C(=O)OCC(=O)Nc1cc(S(=O)(=O)N(C)C)ccc1Cl,n,x,n,x,x
O=C(CSc1nnc(-c2ccncc2)n1Cc1ccco1)N1c2ccccc2Sc2ccc(Cl)cc21,n,n,n,n,70
Cc1ccc(CC2SC(N=C(N)N)=NC2=O)cc1 (stereo not drawn),n,n,n,x,81
CC(C)C(=O)N1CCC1(C)C(=O)NCc1cc(Cl)ccc1F (stereo not drawn),n,x,x,x,x
Cc1cccc(N2CCN(Cc3nc(-c4ccccc4Cl)oc3C)CC2)n1,n,-60.0,n,n,n
Cc1ccc(NC(=S)N2CCCC2)cc1C,n,x,n,x,x
CCOC(=O)N1CCN(S(=O)(=O)c2cccs2)CC1,n,n,n,n,n
COc1ccc(NC(=O)CN2C(=O)NC(CC(C)C)C2=O)cc1S(=O)(=O)N1CCOCC1 (stereo not drawn),n,x,n,x,x
CC(=O)O[C@H]1[C@@H](O)[C@H](O)[C@H](Oc2c(O)c(C)c3c4c2[C@@H](C)CC[C@@H]4[C@@H](C)C[C@H]3C=C(C)C)O[C@H]1C,n,x,n,x,x
CCNc1nc(NCC)n2c(SCC(=O)Nc3ccc(C(F)(F)F)cc3[N+](=O)[O-])nnc2n1,n,n,n,n,70
SMILES,NOD2-RIPK2 inh,HSF1 inhib,TLR9-MyD88 block,TLR4 MyD88 comp,HSF-1 act
COc1ccc2nc(Nc3ccccc3)sc2c1,n,n,n,n,68
CCCCC(=O)N(C)c1c(C)nc2ccc(C(=O)N3CCN(C(=O)c4ccco4)CC3)cn12,n,x,x,x,x
Cc1ncc([N+](=O)[O-])n1CC(=O)NCc1ccccc1,n,n,n,n,n
Cc1nn2c(CN(C(=O)COc3ccccc3)c3ccccc3)nnc2c2ccccc12,n,n,n,n,n
CCOC(=O)/C=C/C(=O)Nc1ccc(S(=O)(=O)Nc2c(C)cc(C)cc2C)cc1,n,n,n,n,n
CC(=O)Nc1sc(C)c(C)c1C(=O)OCCOc1ccccc1,n,n,n,x,61.7
NS(=O)(=O)c1ccc(N2N=C(c3ccccc3)CC2c2ccccc2Br)cc1 (stereo not drawn),n,x,n,x,x
Cc1cc(C)cc(NC(=S)Nc2cccc3ccccc23)c1,n,n,n,x,n
CCc1ccccc1NC(=O)CC(c1ccc(OC)cc1)n1cccc1 (stereo not drawn),n,n,n,n,81
Cc1cc(Cl)ccc1OCC(=O)Nc1nc(-c2cccnc2)cs1,n,-59.6,n,x,n
Cc1c(O)ccc(/C(Cc2ccc3ccccc3n2)=N\O)c1O,n,n,n,n,69.6
COc1ccccc1N1CCN(c2ncnc3n[nH]c(Br)c23)CC1,n,x,x,x,x
COc1ccc(CN(C)C(=O)c2cnc(C)cn2)c(OC)c1OC,n,n,n,x,n
CCc1cc(=O)oc2cc(OC(=O)CN3C(=O)NC4(CCCC4)C3=O)ccc12,n,n,n,x,n
N#Cc1c(SCc2ccc(Cl)cc2)sc(C(=O)c2ccccc2)c1N,n,n,n,n,n
COc1cc(NC(=O)CCl)ccc(=O)c1,n,x,n,x,x
CC(C)(C)c1ccc(NC(=O)C2=CN3CCS(=O)(=O)N=C3C=C2)cc1,n,x,n,x,x
Cc1ccccc1/C=C\c1nc2ccccc2c(=O)[nH]1,n,n,n,n,122
CCOC(=O)c1c(C)n(-c2ccc(C)cc2)c2c(CC(C)=O)c(Br)c(OC)c(O)c12,n,n,n,n,65
COC(=O)c1cc(OC)c(OC)cc1NC(=S)NC(=O)c1ccco1,n,n,n,x,73
Cc1cccc(CN2CCC(C(=O)Nc3cccc(-c4cccc(F)c4)c3)CC2)n1,n,n,n,x,n
COc1cc(/C=N/Nc2nncn2N)ccc1OCc1c(C)no[n+]1[O-],n,n,n,x,n
O=C(CN1C(=O)NC2(CCCc3ccccc32)C1=O)Nc1cccc(S(=O)(=O)N2CCCCC2)c1 (stereo not drawn),n,n,n,n,58
COc1ccc(-c2cn3ccccc3n2)cc1[N+](=O)[O-],n,n,n,n,55
Cc1ccc(S(=O)(=O)N(C)c2ccc(C(=O)NCC(c3ccco3)N3CCCC3)cc2)cc1 (stereo not drawn),n,x,n,x,x
SMILES,NOD2-RIPK2 inh,HSF1 inhib,TLR9-MyD88 block,TLR4 MyD88 comp,HSF-1 act
Cc1ccc(Nc2nc3ccccc3s2)cc1,n,n,n,n,60
O=C(N/N=C/C(Br)=C\c1ccccc1)c1ccco1,n,n,x,x,108.1
CCOC(=O)/C(=C\c1cccc(O)c1)c1nc2sc(C)c(C)c2c(=O)[nH]1,n,n,n,n,160.8
CCOc1ccc(NS(=O)(=O)c2ccc(C(=O)NNC(=O)c3ccccc3O)cc2)cc1,n,n,n,x,n
CCOC(=O)CNc1c(-c2ccccc2)nc2ccc(Cl)cn12,n,n,n,n,n
CCOc1ccc(CN(C)C(=O)CNC(=O)c2ccc3ccccc3c2)cc1OC,n,n,n,x,84
COc1cccc(C(C(=O)NC(C)(C)C)N(C(=O)CCC(=O)Nc2cc(C)on2)C(C)(C)C)c1OC (stereo not drawn),n,n,n,n,n
C=CCN1C(=O)C(Cc2ccc(OC)cc2)S/C1=N/N=C/c1ccco1 (stereo not drawn),n,-57,n,n,n
CCCN(CC(=O)Nc1ccc(Cl)cc1Cl)C(=O)/C=C/c1ccco1,n,n,n,n,64
CCCNC(=O)NS(=O)(=O)c1ccc(Cl)cc1,n,n,n,n,n
Cc1cc2sc3ccc(C#CC4(O)CCCCC4)cc3c(=O)c2cc1C,n,-90,n,x,n
COCCCN1C(=O)C(CC(=O)NCCc2ccccn2)CC(C(=O)N2CCOCC2)=C1C (stereo not drawn),n,x,n,x,x
